{"source": "PubChem BioAssay AID651626", "about": "(National Center for Advancing Translational Sciences (NCATS), 2012)", "note": "Calls of active or inactive are those of the source.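 The calls were made as follows: active = inhibition of at least 60% at 114 µM in the USP2 gel assay; inconclusive = inhibition from 30% up to under 60% at 114 µM; inactive = inhibition under 30% at 114 µM.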"}
{"target": "Ubiquitin carboxyl-terminal hydrolase 2 (Homo sapiens) (UniProt O75604)", "sequence (O75604 whole entry, looked up)": "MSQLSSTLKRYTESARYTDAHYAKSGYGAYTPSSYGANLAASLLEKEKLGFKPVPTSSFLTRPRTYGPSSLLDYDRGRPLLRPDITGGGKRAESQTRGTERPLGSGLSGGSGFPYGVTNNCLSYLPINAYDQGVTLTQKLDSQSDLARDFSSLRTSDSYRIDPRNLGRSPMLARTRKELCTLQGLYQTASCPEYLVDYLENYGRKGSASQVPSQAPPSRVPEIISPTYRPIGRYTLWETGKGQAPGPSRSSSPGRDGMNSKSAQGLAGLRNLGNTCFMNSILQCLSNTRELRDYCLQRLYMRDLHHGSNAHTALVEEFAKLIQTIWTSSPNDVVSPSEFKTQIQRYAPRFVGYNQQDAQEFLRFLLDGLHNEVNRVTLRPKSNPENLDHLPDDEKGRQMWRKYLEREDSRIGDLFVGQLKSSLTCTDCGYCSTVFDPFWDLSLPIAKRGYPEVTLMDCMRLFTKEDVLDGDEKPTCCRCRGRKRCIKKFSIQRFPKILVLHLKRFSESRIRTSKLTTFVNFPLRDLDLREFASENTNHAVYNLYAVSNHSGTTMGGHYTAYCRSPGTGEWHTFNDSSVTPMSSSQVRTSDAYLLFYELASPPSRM", "test": "Inhibitors of USP1/UAF1: SAR in USP2 diubiquitin SDS-PAGE gel assay", "details": "USP2 K63 diubiquitin cleavage, SDS-PAGE gel densitometry; series mostly up to 114 µM; inhibition: at the top concentration", "from_the_text": "Deubiquitinating enzymes (DUBs) are a class of enzymes that can cleave isopeptide bond formed between the C-terminal carboxylate of ubiquitin and a lysine side-chain amino group on the target protein. Among them, ubiquitin specific proteases (USPs) constitute the largest DUB family. Human USPs are emerging as promising targets for pharmacological intervention because of their connection to a number of human diseases, including prostate, colon and breast cancer (1, 2), pediatric acute lymphoblastic leukemia (3), and familial cylindromatosis (4). The advantage of inhibiting USPs lies in the potential specificity of therapeutic intervention that can lead to better efficacy and reduce nonspecific side effects. In a collaboration between the University of Delaware and the NIH Chemical Genomics Center, a high-throughput screen assay was developed to screen for USP1/UAF1 inhibitors (5). […]\nThe inhibition assay contains 20 nM USP2, 2 microM K63 linked diubiquitin, and inhibitors at varied concentrations (0.08 microM - 114 microM). […] The intensity of the individual diubiquitin and monoubiquitin band was quantified using Quantity One 4.3.1 (Biorad, Hercules, CA). The percentage of the conversion was determined and used to calculate the reaction rate. […]"}
{"smiles": "Cc1cnc(-c2ccccc2C(C)C)nc1NCc1ccc(-n2ccnn2)cc1", "inhibition": "8% (inactive)"}
